# Several values for one entry are separate records, joined by “and”; a condition that tells them apart may be missing. Identical values can stand only once. The panel holds about 83,000 compounds, 20% with a hit somewhere; the sample as a whole holds those more often.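 Single-concentration screen, 48 h exposure, 96-well plates. Endpoint: percent growth. Below 10 = active.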 Activity calls are given as the source filed them.
# Test system: NCI-H23 lung
# Experiment: NCI-60 one-dose screen, 48 h (100 = growth as untreated, 0 = no growth, -100 = all killed)
# Conditions: 10 µM
# Method: Growth inhibition of the NCI-H23 human Non-Small Cell Lung tumor cell line is measured as a screen for anti-cancer activity. Cells are grown in 96 well plates and exposed to the test compound for 48 hours. Compounds are tested at a single concentration, which is 10^-5 M for most compounds. The reported endpoint is percent growth (GI% or GIPRCNT), where numbers from 0 - 100% represent growth inhibition, and numbers from -100% - 0 represent cell death. For example, a value of 40 represents 60% growth inhibition. A value of 0 means no net growth occurred over the course of the experiment. A value of -40 indicates 40% of cells at the beginning of the experiment died by the end of the experiment. A value of -100 means all cells are dead at the end of the experiment.
# NCI-60 Human Tumor Cell Lines Screen was performed using the standard one-dose NCI protocol, which is described in more detail at https://dtp.cancer.gov/discovery_development/nci-60/default.htm.
# Compounds with GIPRCNT values below 10 were considered active. Activity score was based on GIPRCNT using the following formula: […]
# Score is 0 for GIPRCNT values of 100 or above, 50 for GIPRCNT values of 0, and 100 for GIPRCNT values of -100.
row,Structure (SMILES),growth
1,CC(=O)O[C@@H]1C[C@H]2O[C@@H]3C=C(C)CC[C@]3(C)[C@]1(C)[C@]21CO1,7.96% (active)
2,COC(=O)[C@H]1[C@@H](O)[C@@]2(O)c3c(OC)cc(OC)cc3O[C@@]2(c2ccc(OC)cc2)[C@@H]1c1ccccc1,-12% (active)
3,C=C1[C@@H](C)C2[C@H](Cc3ccccc3)NC(=O)[C@]23[C@H](OC(C)=O)/C=C/[C@@](C)(O)C(=O)[C@@H](C)C/C=C/[C@H]3[C@@H]1O (some centres undefined),69.8% (inactive)
4,C[C@@H]1CCC/C=C/[C@H]2C[C@@H](O)C[C@@H]2[C@@H](O)/C=C/C(=O)O1,5.85% (active)
5,CC1=C[C@H]2O[C@@H]3C[C@@H](O)[C@](C)([C@@]2(C)CC1)[C@@]31CO1,28.4% (inactive)
6,C/C=C/CC(C)C(O)[C@H](NC(=O)[C@@H]1CCCN1C(=O)C(C)(C)NC(=O)CCCCCCCCC)C(=O)NC(C)(C)C(=O)N[C@@H](CCC(N)=O)C(=O)N[C@H](CCC(N)=O)C(=O)NC(C)(C)C(=O)NC(C)(C)C(=O)N[C@@H](CCC(N)=O)C(=O)N[C@H](CC(C)C)C(=O)N[C@H](CO)CC(C)C (some centres undefined),37.1% (inactive) and -16.1% (active)
7,CC(C)=CCc1c2c(c(O)c3c1O[C@]14C(=C[C@@H]5C[C@H]1C(C)(C)O[C@@]4(C/C=C(/C)C(=O)O)C5=O)C3=O)C=CC(C)(C)O2,-45.4% (active)
8,CC(C)(O)/C=C/C(=O)[C@](C)(O)[C@H]1[C@H](O)C[C@@]2(C)[C@H]3CC=C4[C@@H](C[C@H](O)C(=O)C4(C)C)[C@]3(C)C(=O)C[C@]12C,27.7% (inactive)
9,CC1=C2C(=C[C@@](C)(COC(=O)c3ccc(S(=O)(=O)F)cc3)[C@@H]2OC(=O)c2ccc(S(=O)(=O)F)cc2)C(=O)[C@](C)(O)C12CC2,-21.4% (active)
10,C[C@@H]1C[C@H]2C(=O)O[C@@H](C)C(NC(=O)[C@H](Cc3cc(F)cc(F)c3)NC(=O)Nc3ccc(OS(=O)(=O)F)cc3)C(=O)N3CCC[C@H]3C(=O)N3CCO[C@H](C)[C@H]3C(=O)N[C@@H](CO)C(=O)N2C1 (some centres undefined),36.1% (inactive)
11,CC1=C(CCC=NNC(N)=O)C2=C(C)C3(CC3)[C@@](C)(O)C(=O)C2=C1,-35.2% (active)
12,NC1CCc2cc(O)c(O)cc2C1 (centres undefined),91.8% (inactive)
13,Cc1ccc(CNc2nc3ccc(OC/C(=C/F)CN)cc3o2)cn1,88.4% (inactive)
14,CC1=C[C@H]2O[C@@H]3C[C@H]4OC(=O)/C=C\C=C\[C@H]([C@@H](C)O)OCC/C(C)=C/C(=O)OC[C@@]2(CC1)[C@]4(C)[C@]31CO1,-36.1% (active)
15,CC1=C[C@H]2O[C@@H]3C[C@H]4OC(=O)/C=C\C=C\[C@H]([C@@H](C)O)OCC[C@@H](C)[C@H](O)C(=O)OC[C@@]2(CC1)[C@]4(C)[C@]31CO1,-36.6% (active)
16,CN(CCF)/N=N/c1nc[nH]c1C(N)=O,77% (inactive)
17,N#Cc1c(-n2c(Br)c(Br)c3cc(Br)ccc32)[nH]c2c(Br)cc(Br)cc12,-36.4% (active)
18,COc1cc(C)c(-c2ccc(OC)c(=O)cc2C)c(OC)c1OC,22.3% (inactive) and 106% (inactive)
19,CC(=O)O[C@@H]1[C@@H]2O[C@H]2[C@@](C)(O)C(=O)[C@@H](C)C/C=C/[C@H]2[C@@H]3O[C@]3(C)[C@@H](C)C3[C@H](Cc4ccccc4)NC(=O)[C@@]312 (some centres undefined),70.4% (inactive)
20,C/C=C/CC(C)C(O)[C@H](NC(=O)[C@@H]1CCCN1C(=O)C(C)(C)NC(=O)CCCCCCCCC)C(=O)N[C@@](C)(CC)C(=O)N[C@@H](CCC(N)=O)C(=O)N[C@H](CCC(N)=O)C(=O)NC(C)(C)C(=O)N[C@@](C)(CC)C(=O)N[C@@H](CCC(N)=O)C(=O)N[C@H](CC(C)C)C(=O)N[C@H](CO)CC(C)C (some centres undefined),105% (inactive) and -48.3% (active)

row,Structure (SMILES),growth
1,COc1cc2c(O[C@@H]3OC[C@H](OC(C)=O)[C@H](OC(C)=O)[C@H]3O)c3c(c(-c4ccc5c(c4)OCO5)c2cc1OC)C(=O)OC3,46.3% (inactive)
2,COc1cc2c(O[C@@H]3OC[C@H](O)[C@H](O)[C@H]3O)c3c(c(-c4ccc5c(c4)OCO5)c2cc1OC)C(=O)OC3,72.8% (inactive)
3,COc1cc2c(cc1OC)[C@@H]1N(CC2)C(=O)c2ccccc2[C@@]1(C)C(=O)O,102% (inactive)
4,COc1cccc2c1cc([N+](=O)[O-])c1c(C(=O)O)cc3c(c12)OCO3,102% (inactive)
5,CC1=C2C(=O)[C@](C)(CO)C=C2C(=O)[C@](C)(O)C12CC2,-14.8% (active)
6,C/C=C\C(=O)O[C@@H]1CC2O[C@@H]3C=C(C)C(=O)C[C@]3(C)[C@]1(C)[C@]21CO1,-21.3% (active)
7,CCC(C)[C@H]1C(=O)O[C@H](C(C)C)C(=O)N(C)[C@@H](C(C)C)C(=O)O[C@H](C(C)C)C(=O)N(C)[C@@H](C(C)C)C(=O)O[C@H](C(C)C)C(=O)N1C (some centres undefined),10% (inactive)
8,O=C(CCCc1ccc(N(CCCl)CCCl)cc1)OCc1ccccc1,89.3% (inactive)
9,CC1=C2C(=C[C@@](C)(C=O)[C@@H]2O)C(=O)[C@](C)(O)C12CC2,-24% (active)
10,CC1=C2C(=C[C@@](C)(COC(=O)c3ccc(S(=O)(=O)F)cc3)[C@@H]2O)C(=O)[C@](C)(O)C12CC2,-32.2% (active)
11,CC1=C2C(=C[C@@](C)(COS(C)(=O)=O)[C@@H]2O)C(=O)[C@](C)(O)C12CC2,-18.5% (active)
12,COC1[C@@H]2C[C@H]3C(C)(C)O[C@@](C/C=C(/C)C(=O)O)(C2=O)[C@]32Oc3c(CC=C(C)C)c4c(c(O)c3C(=O)[C@H]12)C=CC(C)(C)O4 (some centres undefined),-64.5% (active)
13,CCCCCCCCCC(=O)N[C@@](C)(CC)C(=O)N1CCC[C@H]1C(=O)N[C@@H](CC(C)C)C(=O)N[C@@](C)(CC)C(=O)N[C@@H](CCC(N)=O)C(=O)N[C@H](CCC(N)=O)C(=O)NC(C)(C)C(=O)NC(C)(C)C(=O)N[C@@H](CCC(N)=O)C(=O)N[C@H](CC(C)C)C(=O)N[C@H](CO)CC(C)C,-78.3% (active) and -84.7% (active)
14,CC1=C(CN(O)C(N)=O)C2=C(C)C3(CC3)[C@](C)(O)C(=O)C2=C1,10.7% (inactive)
15,CC1=C(CN(O)C(N)=O)C2=C(C)C3(CC3)[C@@](C)(O)C(=O)C2=C1,-28.5% (active)
16,C/C=C/CC(C)C(O)[C@H](NC(=O)[C@@H]1CCCN1C(=O)C(C)(C)NC(=O)CCCCCCCCC)C(=O)N[C@@](C)(CC)C(=O)N[C@@H](CCC(N)=O)C(=O)N[C@H](CCC(N)=O)C(=O)NC(C)(C)C(=O)NC(C)(C)C(=O)N[C@@H](CCC(N)=O)C(=O)N[C@H](CC(C)C)C(=O)N[C@H](CO)CC(C)C (some centres undefined),15.6% (inactive) and 49.3% (inactive)
17,N#Cc1nc(-c2ccccc2)oc1N1CCC(S(=O)(=O)F)CC1,99.2% (inactive)
18,C/C=C/CC(C)C(O)[C@H](NC(=O)[C@@H]1CCCN1C(=O)C(C)(C)NC(=O)CCCCCCC)C(=O)N[C@@](C)(CC)C(=O)N[C@@H](CCC(N)=O)C(=O)N[C@H](CCC(N)=O)C(=O)NC(C)(C)C(=O)NC(C)(C)C(=O)N[C@@H](CCC(N)=O)C(=O)N[C@H](CC(C)C)C(=O)N[C@H](CO)CC(C)C (some centres undefined),16.4% (inactive)
19,CN1C(=O)[C@]23SSC1(C)C(=O)N2[C@H]1Nc2ccccc2C1([C@@]12c4ccccc4N[C@@H]1N1C(=O)C4(C)SS[C@]1(C(=O)N4C)[C@H]2O)[C@@H]3O (some centres undefined),-66.4% (active)

# — PubChem BioAssay (NCI)
